Bioassay records deposited in PubChem BioAssay by National Center for Advancing Translational Sciences (NCATS).
Most compounds without a hit are left out; they make up all but 12% or so of the library.
JMJD2A Tudor = qHTS Assay for Inhibitors of JMJD2A-Tudor Domain; 4.4% of 390,000 active; AID 504339, 2011; AlphaScreen JMJD2A-Tudor / H3K4me3 peptide binding; Potency, µM (titrated, usually from 114 µM), inactives show at the highest dose activity change, negative = inhibition, actives largely listed as inhibitors; note: % is set by controls: 0 for no effect and ±100 for the full control effect; nearly all actives have a fitted effect of over 50% in size
L3MBTL1 block = qHTS Assay for the Inhibitors of L3MBTL1 | AlphaScreen L3MBTL1–H3K9me1 peptide binding | Lethal(3)malignant brain tumor-like protein 1 (Homo sapiens), Q9Y468 | 0.66% of 230,000 active | Potency, µM (doses to about 57.1 µM), for the others: at the highest dose activity, negative = inhibition, actives largely listed as inhibitors | AID 485360, 2010; note: % is set by controls: 0 for no effect and ±100 for the full control effect; nearly all actives have a fitted effect of over 60% in size
Target sequence (Q9Y468 whole entry, looked up): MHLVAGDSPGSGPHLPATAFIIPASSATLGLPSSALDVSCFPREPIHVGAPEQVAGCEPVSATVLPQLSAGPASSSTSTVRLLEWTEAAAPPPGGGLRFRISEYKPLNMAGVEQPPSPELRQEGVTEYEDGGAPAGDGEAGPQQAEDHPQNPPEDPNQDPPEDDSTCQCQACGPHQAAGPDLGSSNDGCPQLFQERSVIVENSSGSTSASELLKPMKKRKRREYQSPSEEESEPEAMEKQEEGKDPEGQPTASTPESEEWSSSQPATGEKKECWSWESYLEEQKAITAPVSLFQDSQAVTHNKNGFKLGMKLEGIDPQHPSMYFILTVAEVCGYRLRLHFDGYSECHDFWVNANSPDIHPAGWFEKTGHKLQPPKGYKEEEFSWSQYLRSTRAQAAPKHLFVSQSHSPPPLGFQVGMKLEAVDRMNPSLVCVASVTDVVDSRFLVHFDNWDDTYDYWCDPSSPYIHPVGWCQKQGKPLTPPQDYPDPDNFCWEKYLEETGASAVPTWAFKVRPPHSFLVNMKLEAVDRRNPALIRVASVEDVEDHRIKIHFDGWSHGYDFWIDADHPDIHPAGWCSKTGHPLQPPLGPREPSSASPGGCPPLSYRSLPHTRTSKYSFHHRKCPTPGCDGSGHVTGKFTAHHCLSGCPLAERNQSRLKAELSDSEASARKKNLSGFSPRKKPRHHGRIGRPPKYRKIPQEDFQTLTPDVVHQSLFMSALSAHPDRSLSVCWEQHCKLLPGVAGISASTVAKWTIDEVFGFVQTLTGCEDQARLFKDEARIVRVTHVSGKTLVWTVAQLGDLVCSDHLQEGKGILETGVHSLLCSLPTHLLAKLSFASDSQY
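AlphaScreen assay: L3MBTL1 (50 nM final) was preincubated 30 min at room temperature with biotinylated H3(1-15)K9me1 peptide (75 nM final), then 30 min with library compounds; streptavidin donor and nickel chelate acceptor beads (10 ug/mL final) added, 30 min dark.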
G9a inh = qHTS Assay for Inhibitors of Histone Lysine Methyltransferase G9a; G9a H3K9 monomethylation, AlphaScreen, 2 h; Potency, µM (top dose mostly 102 µM), inactives show at the highest dose activity, negative = inhibition, actives largely listed as inhibitors; 8.8% of 350,000 active; note: % is set by controls: 0 for no effect and ±100 for the full control effect; nearly all actives have a fitted effect of over 75% in size
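Quantitative HTS format: methyltransferase activity on a biotin-tagged H3K9 peptide is measured by AlphaScreen, using a rabbit anti-monomethyl-H3K9 antibody with streptavidin donor and anti-IgG acceptor beads. Final levels are 20 nM enzyme, 500 nM peptide, 20 uM SAM; 2 h RT.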
HP1b binding inh = HTS for Inhibitors of HP1-beta Chromodomain Interactions with Methylated Histone Tails; Potency, µM (titrated, usually from 114 µM), without a hit: top-dose activity change, negative = inhibition, most hits filed as inhibitors; AlphaScreen HP1-beta / biotin-H3K9me3 peptide binding; AID 540317, 2011; 0.56% of 390,000 active; note: nearly all actives have a fitted effect of over 70% in size
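HP1-beta protein (50 nM final) preincubated 30 min at room temperature with biotinylated H3(1-18)K9me3 peptide (50 nM) in PBS pH 7.4, 0.01% Tween-20, then compound added for 30 min. AlphaScreen streptavidin donor/nickel chelate acceptor beads (10 ug/mL final), 30 min dark, luminescence read.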
BAZ2B inh = qHTS Assay for Inhibitors of BAZ2B | Bromodomain adjacent to zinc finger domain protein 2B (Homo sapiens), Q9UIF8 | AlphaScreen BAZ2B-H3K14Ac peptide displacement | Potency, µM (highest dose often 114 µM), inactives show at the top dose activity change, negative = inhibition, actives largely listed as inhibitors | 4.4% of 360,000 active | AID 504333, 2011; note: % is set by controls: 0 for no effect and ±100 for the full control effect; nearly all actives have a fitted effect of over 60% in size
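Complex of BAZ2B and biotin-H3K14Ac (50 nM apiece) forms over 30 min at RT, then faces library compounds up to 110 uM for another 30 min; AlphaScreen beads added, 20 min dark incubation, luminescence read.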
Sfp PPTase inh = qHTS Assay for Inhibitors of Bacillus subtilis Sfp phosphopantetheinyl transferase (PPTase); 3.5% of 310,000 active; AID 1490, 2009; 4'-phosphopantetheinyl transferase ffp (Bacillus subtilis), Q9F4F7; Potency, µM, without a hit: largest response in the series, negative = inhibition, hits mostly inhibitors; Biochemical Sfp PPTase activity, qHTS;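 note: the enzyme is Sfp with the accession as filed and its product quenches rhodamine fluorescence; 0% = enzyme reaction without inhibitor and -100% = no enzyme wells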
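Reaction rates are the 30-min fluorescence difference (ex 525, em 598 nm) in wells containing 15 nM Sfp, 5 uM rhodamine-CoA and 12.5 uM BHQ-2-YbbR at pH 7.6 with 10 mM MgCl2.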
The depositor's hits bear a star; ? = inconclusive; . = not tested or not shown; [ ] = dose if it differs, or a comment. Calls come from the whole dose curve; as a rule, active = well fitted curve in the direction sought with a large enough effect; inconclusive = small, poorly fitted or top-dose-only effect, or another doubt; inactive = no such curve, though single readings can be large; an effect the other way counts as inactive or inconclusive. Potency is the fitted concentration of half-maximal effect.

SMILES	JMJD2A Tudor	L3MBTL1 block	G9a inh	HP1b binding inh	BAZ2B inh	Sfp PPTase inh
CN(/N=C/C=C/c1ccccc1)c1cc(=O)n(C)c(=O)[nH]1	?	-3%	35%[59 µM]	17%	-38%	?
S=c1[nH]c2ccccc2n1CCOc1ccccc1	?	25%	.	-24%	12%	89µM*
O=c1cc(-c2ccc(F)cc2F)[nH]c2ccc(F)cc12	.	.	?	.	.	-4%
COc1cccc2cc(-c3cn4cccc(C)c4n3)c(=O)oc12	-10%	.	.	5%	.	.
O=C1CS(=O)(=O)C2(C(=O)Nc3ccccc32)N1c1cccc(Cl)c1 (stereo not given)	-1%	.	22µM*	21%	1%[57.1 µM]	.
COc1ccc(N2CCN(CC(=O)Nc3ccc(C)c(C)c3)CC2)cc1	?	-13%	?	-5%	?	6%
CC1CCC/C(=N\NC(=O)Nc2ccccc2)C1 (stereo not given)	-1%	6%	40µM*	29%	11%	5%
Cc1c(N=N/C(C(=O)Nc2ccccc2)=C(/O)c2ccccc2)c(=O)n(-c2ccccc2)n1C	?	-6%	14µM*	-4%	8.9µM*	-3%
COc1cccc(-c2nnc3sc(CN4CCCCC4)cn23)c1	-7%	.	13µM*	19%[57 µM]	-38%	.
CC(C)(C)CN1CCNC(=O)C1CC(=O)N1CCN(c2ccccc2)CC1 (stereo not given)	-22%	3%	56µM*	28%	-20%	-28%
Cc1c(N=C2NN=C(c3ccc(Cl)cc3)CS2)c(=O)n(-c2ccccc2)n1C	-30%	.	10µM*	1%	-26%	50µM*
COC(=O)Cn1nc(C)c2c(C)n(-c3ccccc3)nc2c1=O	-14%	.	-5%[59 µM]	3%	-2%	.
COc1ccccc1N1CCN(C(c2cc3ccc(C)cc3[nH]c2=O)c2nnnn2C2CCCC2)CC1 (stereo not given)	?	-6%	28µM*	-1%	?	40µM*
COc1ccc(C(=O)CCC(=O)Nc2ccc(F)cc2F)cc1	-8%	.	-36%[59 µM]	-5%	8%	.
Cc1cccc(NC(=O)c2ccc3c(O)c(S(=O)(=O)c4ccccc4)c(=O)[nH]c3c2)c1C	?	.	?	-5%	-24%	.
CC1=Nc2ccccc2/C1=C/c1c(C)[nH]c2ccccc12	56µM*	.	.	?	.	.
Cc1ccc(CN(C)C(=O)c2ccc(S(=O)(=O)N(C)c3ccccc3)cc2)o1	?	-8%	8%[0.501 µM]	-16%	-37%	.
C#CCOCCOCCOCCNc1nc(N2CCN(C(=O)C([C@@H](C)CC)n3cc(C(N)CC(C)C)nn3)CC2)nc(N2CCN(C(=O)[C@H](CCC(=O)O)n3cc(C(N)[C@H](C)CC)nn3)CC2)n1 (stereo not given in full)	71µM*	0%	-105%[59 µM]	32%	?	17%
CCn1c(CSCc2ccccc2)n[nH]c1=S	18µM*	6%[11.4 µM]	7.1µM*	23%	-25%	10%
CCOc1ccc(NC(=O)c2cc3c(-c4ccccc4F)nn(C)c3s2)cc1	-9%	.	23%[59 µM]	48%	.	.
O=C(Nc1nc2c(s1)CCCC2)c1ccc2ncsc2c1	?	39%	?	-3%	?	25µM*
COc1ccc(C2/C(=C(/O)c3ccc(F)cc3)C(=O)C(=O)N2c2ccccn2)cc1OC (stereo not given)	18µM*	12%	-10%	23%	-2%	11%
CCCN1C(=O)/C(=C\C=C2/Sc3ccccc3N2CCO)SC1=S	-10%	-4%	?	3%	-28%	?
O=C(Nc1ccc(N2CCOCC2)cc1)c1ccc(Cl)nc1	?	.	50µM*	-18%	?	1%
CC(=O)c1sc(N/N=C2\CC3CC2C(C)C3(C)C)nc1C (stereo not given)	?	-29%	40µM*	-12%	?	35µM*
SMILES	JMJD2A Tudor	L3MBTL1 block	G9a inh	HP1b binding inh	BAZ2B inh	Sfp PPTase inh
Cc1ccc(CNC(=O)C2CCN(c3nn4cc(-c5ccc(F)cc5)nc4s3)CC2)cc1	-15%	.	1%[59 µM]	-11%	2%	.
Cc1ccc(NC(=O)Cc2nn(C)c(=O)c3ccccc23)cc1F	35µM*	-6%	8%[59 µM]	-6%	-1%	-9%
CCOC(=O)N1CCN(C(=O)CCn2c(=S)[nH]c3ccsc3c2=O)CC1	?	.	45µM*	26%	?	56µM*
Cn1c2ccccc2c(=O)c2ccc(C#Cc3ccc(N)cc3)cc21	23%	34%	50µM*	87%	-26%	-5%
Cc1ccc(C(=O)/C=C/NNC(=O)c2ccccc2O)cc1	?	-6%	10%[59 µM]	18%	50µM*	13%
O=C(Nc1cccc(-c2nn[nH]n2)c1)c1csc2c1CCCC2	-13%	.	?	9%	?	-7%
C=CCOC(=O)N[C@H](/C(C(=O)OC)=C(\C)NCc1ccccc1)c1ccc(C)cc1	.	.	.	.	.	-10%
O=C(CN1CCN(Cc2ccccc2Cl)CC1)N/N=C/c1ccco1	-1%	-6%	-6%	35%	-13%	8%
O=c1[nH]c2cc3c(cc2cc1CN(Cc1cccnc1)C(=S)NCc1ccco1)OCCO3	-32%	?	40µM*	-24%	-34%	5µM*
CC(C)CCC(O)(CCC(C)C)C(=O)NNc1ccccc1	2%[57.1 µM]	7%	50µM*	33%	-5%	11%
Cc1ccccc1N(C=O)c1ccccc1C	-8%	.	.	3%[57 µM]	.	.
CCn1c(SCC(=O)N(C)CC(=O)Nc2cccc(OC)c2)nnc1-c1ccco1	-15%	3%	-30%	11%	-1%	.
CCOC(=O)/C(C#N)=C/c1cc2ccccc2nc1N1CCOCC1	-1%	15%	10%[59 µM]	43%	-31%	-2%
COCCNC(=O)CN1C(=O)COc2ccc(S(=O)(=O)N3CCCC3)cc21	-9%	.	-21%[59 µM]	12%	-12%	.
CCCNS(=O)(=O)c1cccc(C(=O)NNC(=O)c2cc(C)oc2C)c1	-10%	-5%	-19%	30%	-4%	.
